Tests used:
Conditions in all cases: concentration: 1 μM, replicates: in singlicate; n = 1
SRMS = system: SRMS
SRPK1 = system: SRPK1
SRPK2 = system: SRPK2
SRPK3 = system: SRPK3
STK16 = system: STK16
STK33 = system: STK33
STK35 = system: STK35
STK36 = system: STK36
STK39 = system: STK39
SYK = system: SYK
SgK110 = system: SgK110
TAK1 = system: T1, TAK1
T1 construct: gene MAP3K7

TAOK1 = system: TAOK1
TAOK2 = system: TAOK2
TAOK3 = system: TAOK3
TBK1 = system: TBK1
TEC = system: TEC
TESK1 = system: TESK1
TGFBR2 = system: TGFBR2
TGFBR1 = system: TGFBR1
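Also: KINOMEscan kinase panel screen.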

Row | Structure (SMILES) | %Inh (SRMS) [%] | %Inh (SRPK1) [%] | %Inh (SRPK2) [%] | %Inh (SRPK3) [%] | %Inh (STK16) [%] | %Inh (STK33) [%] | %Inh (STK35) [%] | %Inh (STK36) [%] | %Inh (STK39) [%] | %Inh (SYK) [%] | %Inh (SgK110) [%] | %Inh (TAK1) [%] | %Inh (TAOK1) [%] | %Inh (TAOK2) [%] | %Inh (TAOK3) [%] | %Inh (TBK1) [%] | %Inh (TEC) [%] | %Inh (TESK1) [%] | %Inh (TGFBR2) [%] | %Inh (TGFBR1) [%]
1 | Nc1nc(-c2ccccn2)c(-c2ccnc3ccccc23)s1 [GW548057] | 0 | 0 | 58 | 0 | 19 | 1 | 0 | 0 | 7 | 2 | 0 | 20 | 0 | 0 | 0 | 12 | 8 | 0 | 50 | –
2 | CCCc1ccc(S(=O)(=O)NC2CCN(c3ccnc(Nc4ccc(OC)cc4)n3)C2)cc1 (stereo not drawn) [GSK1379737] | 0 | 28 | 28 | 0 | 1 | 0 | 0 | 15 | 17 | 18 | 0 | 0 | 0 | 0 | 0 | 0 | 0 | 36 | 0 | 28
3 | Cl.c1ccc(Cn2ncc3cc(Nc4ncnc5ccccc45)ccc32)cc1 [GW273749] | 0 | 16 | 0 | 0 | 40 | 0 | 0 | 0 | 0 | 18 | 0 | 0 | 0 | 0 | 0 | 23 | 0 | 0 | 0 | 6
4 | Cc1cccc(-c2nc(Nc3ccc4[nH]nnc4c3)c3ccccc3n2)n1 [GW867587] | 10 | 0 | 0 | 7 | 0 | 0 | 0 | 0 | 0 | 0 | 19 | 0 | 0 | 0 | 0 | 14 | 0 | 0 | 0 | 32
5 | FC(F)(F)c1cc(Nc2nccc(-c3c(-c4ccc(Cl)cc4)nn4ncccc34)n2)ccc1Cl [GW829351] | 27 | 0 | 7 | 4 | 0 | 0 | 0 | 21 | 0 | 2 | 23 | 0 | 0 | 2 | 0 | 2 | 0 | 0 | 0 | 21
